PAFAH1B3 FP inh: PAFAH1B3 enzyme inhibitors, primary screen, biochemical, fluorescence polarization, human. recombinant PAFAH1B3, FP-rhodamine probe. inhibition, % at 3.39 µM. hit rate 0.28% among 340,000. AID 492972, 2010;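 active = inhibition above the screen-wide average of all tested compounds plus 3 SD, cut at about 25% in these data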
Target sequence (Q15102 whole entry, looked up): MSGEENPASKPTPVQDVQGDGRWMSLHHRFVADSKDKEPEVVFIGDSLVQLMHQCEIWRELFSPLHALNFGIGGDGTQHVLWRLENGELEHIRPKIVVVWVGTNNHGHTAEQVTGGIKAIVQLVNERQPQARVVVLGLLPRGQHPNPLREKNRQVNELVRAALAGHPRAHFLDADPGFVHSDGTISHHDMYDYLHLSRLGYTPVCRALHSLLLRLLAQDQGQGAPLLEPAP
PAFAH2 inh: PAFAH2 enzyme inhibitors, primary screen, biochemical, fluorescence polarization, human | hit rate 0.99% among 340,000 | recombinant PAFAH2, FP-rhodamine activity probe | inhibition, % at 3.39 µM | AID 492956, 2010 | Platelet-activating factor acetylhydrolase 2, cytoplasmic (Homo sapiens), Q99487;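 active = inhibition above the mean over all tested compounds plus 3 SD, cut at about 30% in these data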;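 also: inhibitors block probe labeling of enzyme so polarization drops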
LYPLA1 inh: LYPLA1 inhibitors, primary screen, counter-screen for PME1 inhibitor project, biochemical, fluorescence polarization, FP-Rh probe ABPP; recombinant LYPLA1; hit rate 0.16% among 320,000; Acyl-protein thioesterase 1 (Homo sapiens), O75608; inhibition, % at 5.9 µM; AID 2174, 2009;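 active = inhibition above the mean of all tested compounds plus 3 SD, set per campaign, cut at about 14% in these data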;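 also: inhibitors block serine hydrolase probe labeling of LYPLA1 so polarization falls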
LYPLA2 counter: LYPLA2 inhibitors, primary screen, counter-screen for PME1 inhibitor project, biochemical, fluorescence polarization, FP-Rh probe ABPP; Acyl-protein thioesterase 2 (Homo sapiens), O95372; recombinant LYPLA2; inhibition, % at 5.9 µM; hit rate 0.38% among 320,000;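 active = inhibition above the screen-wide mean plus 3 SD, limit set per campaign, cut at about 26% in these data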
Target sequence (O95372 whole entry, looked up): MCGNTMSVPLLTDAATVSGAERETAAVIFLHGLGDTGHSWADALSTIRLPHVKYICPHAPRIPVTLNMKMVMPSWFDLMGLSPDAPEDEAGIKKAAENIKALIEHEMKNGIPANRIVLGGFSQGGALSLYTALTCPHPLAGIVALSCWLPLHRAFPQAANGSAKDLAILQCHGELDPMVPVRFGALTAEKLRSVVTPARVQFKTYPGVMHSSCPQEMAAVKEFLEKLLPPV
pPAFAH FP inh: pPAFAH enzyme inhibitors, primary screen, biochemical, fluorescence polarization, human; recombinant pPAFAH, FP-rhodamine probe fluorescence polarization; inhibition, % at 3.39 µM; hit rate 1.5% among 330,000;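 active = inhibition above the mean inhibition across the screen plus 3 SD, cut at about 25% in these data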;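 also: inhibitors block binding of the rhodamine activity-based probe so polarization drops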
PAFAH1B2 inh: PAFAH1B2 enzyme inhibitors, primary screen, biochemical, fluorescence polarization, human; Platelet-activating factor acetylhydrolase IB subunit alpha2 (Homo sapiens), P68402; recombinant PAFAH1B2, FP-rhodamine activity probe; inhibition, % at 3.39 µM; hit rate 1.2% among 340,000;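 active = inhibition above the mean of all tested compounds plus 3 SD, cut at about 24% in these data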
Target sequence (P68402 whole entry, looked up): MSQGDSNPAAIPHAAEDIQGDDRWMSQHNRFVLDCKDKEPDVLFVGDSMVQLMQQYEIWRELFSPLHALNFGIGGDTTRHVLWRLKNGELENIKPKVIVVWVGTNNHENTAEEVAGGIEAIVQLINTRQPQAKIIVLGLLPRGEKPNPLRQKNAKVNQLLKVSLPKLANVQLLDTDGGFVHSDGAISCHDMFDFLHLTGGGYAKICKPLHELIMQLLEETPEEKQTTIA
Hits are given with their value; 0 = inactive; - = no result shown. Shown are actives, neighbours in structure and some others; about 2.9% of the full set was active somewhere.

SMILES | PAFAH1B3 FP inh | PAFAH2 inh | LYPLA1 inh | LYPLA2 counter | pPAFAH FP inh | PAFAH1B2 inh
CCOC(=O)c1cc(C)sc1NC(=O)CN1CCN(C(=O)c2ccco2)CC1 | 0 | 0 | 0 | 0 | 26.2 | 0
COc1cc(Cl)c(C)cc1NC(=O)COC(=O)C1CC1C (stereo unspecified) | 0 | 0 | - | - | 0 | 0
CCOc1ncccc1C(=O)N1CCN(c2cc(Cl)ccc2C)CC1 | 0 | 0 | 0 | 28.3 | 0 | 0
CC(=O)N1CCCC(N2CCN(c3cccc(C(F)(F)F)c3)CC2)C1 (stereo unspecified) | 0 | 0 | 0 | 0 | 0 | 0
Cc1ccc(C)c(N2CCN(C(=O)c3ccc4nc(-c5ccco5)c(-c5ccco5)nc4c3)CC2)c1 | 0 | 0 | 0 | 0 | 31.1 | 0
COc1ccc(-c2sc3ccc(N4CCOCC4)cc3c2C#Cc2ccsc2)cc1 | 0 | 0 | - | - | 28 | 0
COc1ccc(C2CC(c3cccc(Br)c3)=NN2c2ccc(S(N)(=O)=O)cc2)cc1 (stereo unspecified) | 0 | 0 | - | - | 31.5 | 0
O=C(CSc1ccc(F)cc1)NC(=O)NCc1ccccc1 | 0 | 0 | 0 | 0 | 0 | 28
O=C1c2ccccc2-c2n[nH]c(=O)c3ccc(N4CCCCC4)c1c23 | 0 | 0 | 0 | 0 | 33 | 0
Cc1nn(-c2ccccc2)c(Cl)c1/C=N/NC(=O)c1ccccc1NS(=O)(=O)c1cccs1 | 0 | 0 | 0 | 0 | 32.7 | 0
COc1ccc(CNC(=O)COC(=O)c2ccc3c(c2)OCCO3)cc1 | 0 | 0 | 0 | 0 | 0 | 0
Nc1nnc(CCOc2ccc(Cl)cc2)s1 | 0 | 0 | 0 | 0 | 0 | 0
N#CC1=C(c2ccc(-c3ccccc3)cc2)COC1=O | 0 | 0 | 0 | 0 | 26.4 | 0
O=C(O)c1cccc(-n2cccc2/C=C/[N+](=O)[O-])c1 | 0 | 0 | 0 | 0 | 29 | 0
CC(=O)NN1C(=O)/C(=C\c2ccc(Br)o2)SC1=S | 0 | 0 | 0 | 0 | 27 | 0
COc1c(S(=O)(=O)Nc2cccnc2)ccc(Cl)c1Cl | 0 | 0 | 0 | 0 | 0 | 0
O=C(c1ccccc1)c1coc2c1C(=O)c1ccccc1C2=O | 28.6 | 47.6 | 0 | 0 | 0 | 0
O=C(CCCN1C(=O)/C(=C/c2cccs2)SC1=S)Nc1cc([N+](=O)[O-])ccc1O | 0 | 0 | 0 | 0 | 30.1 | 0
O=C(C[C@H]1C/C=C\CC[C@H](Cc2ccc(F)cc2)C(=O)O[C@@H](c2ccccc2)CNC1=O)N[C@H](CO)Cc1ccccc1 | 0 | 0 | - | - | 0 | 0
CCN(CC)C(=O)c1ccc2c(=O)n(CCOC)c(=S)[nH]c2c1 | 0 | 0 | 0 | 0 | 0 | 0
[O-][n+]1cccc2c(Br)cc(Br)c(O)c21 | 0 | 0 | 0 | 0 | 34 | 0
Cc1ccc(C)c(SCC(=O)NC(=O)NCc2ccccc2)c1 | 0 | 0 | 0 | 0 | 0 | 0
C[C@@H](C(=O)OCC(=O)c1ccc(F)c(F)c1)N1C(=O)C2CCCCC2C1=O (stereo partly specified) | 0 | 0 | - | - | 28 | 0
Cc1ccc(S(=O)(=O)Nc2ccccc2C(N)=O)cc1 | 0 | 0 | 0 | 0 | 0 | 0
N/C(Cc1cccs1)=N\OC(=O)COc1ccc(Br)cc1 | 0 | 0 | 0 | 0 | 0 | 28
SMILES | PAFAH1B3 FP inh | PAFAH2 inh | LYPLA1 inh | LYPLA2 counter | pPAFAH FP inh | PAFAH1B2 inh
Cc1noc(C)c1CSc1ccccc1C(=O)Nc1nccs1 | 0 | 0 | 0 | 0 | 0 | 0
O=C(COC(=O)Cc1ccc(Cl)cc1)NC1CCCC1 | 0 | 0 | 0 | 0 | 26.4 | 0
Cc1ccc(C(=O)Oc2ccc(-c3nnco3)cc2)o1 | 0 | 0 | 0 | 0 | 0 | 0
CCn1nnnc1SCC(=O)Nc1ccc2c(c1)OCCO2 | 0 | 0 | 0 | 0 | 0 | 0
O=C(O)CNC(=O)C12CC3CC(CC(Cl)(C3)C1)C2 | 0 | 0 | 0 | 0 | 0 | 32.8
Cc1ccnc(NS(=O)(=O)c2ccc(NC(=O)Cc3cccs3)cc2)n1 | 0 | 0 | 0 | 0 | 33.8 | 0
O=S(=O)(Nc1cccc(Cl)c1)c1ccc2oc(=S)[nH]c2c1 | 0 | 0 | 0 | 0 | 32 | 0
O=C(Cc1cccc(NC(=O)C2CCCN(C(=O)c3ccccc3)C2)c1)Nc1cccc(C(=O)N2CCOCC2)c1 (stereo unspecified) | 0 | 0 | - | - | - | 0
COC(=O)C1=C(C)NC(C)=C(C(=O)OC)C1C(=O)OCc1nc2cc(C(=O)OC)ccc2c(=O)[nH]1 | 0 | 0 | 0 | 0 | 0 | 0
COc1cccc(-c2cc3nc(-c4ccccc4)cc(=O)n3[nH]2)c1 | 0 | 0 | 0 | 0 | 0 | 0
CC(=O)Nc1ccc(N2C(=O)CSC2c2ccc([N+](=O)[O-])cc2)cc1 (stereo unspecified) | 0 | 0 | 0 | 0 | 0 | 0
Cc1nc(NC(=O)COC(=O)c2cc3c(s2)CCC(C)C3)c(Cl)cc1Cl (stereo unspecified) | 0 | 0 | 0 | 0 | 0 | 0
Cc1cc(C(=O)COC(=O)C2=NN(c3ccccc3)C(=O)CC2)c(C)n1CC(F)(F)F | 0 | 0 | 0 | 0 | 0 | 0
Cc1cc(S(=O)(=O)N2CCN(c3ccccn3)CC2)ccc1F | 0 | 0 | - | - | - | 0
COc1ccccc1CNC(=O)COC(=O)Cc1ccc(Cl)cc1 | 0 | 0 | 0 | 0 | 26.6 | 0
COc1ccc(NS(=O)(=O)c2cccc(C(=O)N3CCN(c4ccccc4O)CC3)c2)cc1 | 0 | 0 | 0 | 0 | 27.1 | 0
O=C(CNS(=O)(=O)c1ccc2ccccc2c1)OCc1csc(-c2ccccc2)n1 | 0 | 0 | 0 | 0 | 0 | 28
O=C(CSc1ccc(Cl)cc1)N/N=C/c1ccc([N+](=O)[O-])o1 | 0 | 0 | 0 | 0 | 0 | 29.1
COc1ccc(NC(=O)CSc2nnc(Cc3cccn3C)n2-c2ccc(C)cc2)cc1OC | 0 | 0 | 0 | 0 | 32 | 0
O=C(CCCOc1ccccc1)N1CCN(S(=O)(=O)c2ccc(Cl)cc2)CC1 | 0 | 0 | 0 | 0 | 0 | 29.5
C[C@H](CO)N1C[C@H](C)[C@@H](CN(C)C(=O)Nc2ccccc2)Oc2c(NS(=O)(=O)c3cn(C)cn3)cccc2C1=O | 0 | 0 | - | - | 0 | 0
CN(CC(=O)Nc1ccccc1Cl)C(=O)C1CCN(C(=O)c2ccc(Cl)cc2)CC1 | 0 | 0 | 0 | 0 | 0 | 0
O=C(CSc1nnc(SCc2cccc3ccccc23)s1)N/N=C/c1c[nH]c2ccccc12 | 0 | 0 | 0 | 0 | 0 | 26
